Here are results for 45 molecules from ChEMBL document CHEMBL3988442, “University of Dundee, Small-Polar-MMV Screening Library” (2021).

Experiment [1] concerns the target T1, Aspartate--tRNA(Asp/Asn) ligase (Mycobacterium tuberculosis (strain ATCC 25618 / H37Rv)) (UniProt P9WFW3). Note: in the data most compounds retested in dose-response had high values.
T1 sequence (whole entry): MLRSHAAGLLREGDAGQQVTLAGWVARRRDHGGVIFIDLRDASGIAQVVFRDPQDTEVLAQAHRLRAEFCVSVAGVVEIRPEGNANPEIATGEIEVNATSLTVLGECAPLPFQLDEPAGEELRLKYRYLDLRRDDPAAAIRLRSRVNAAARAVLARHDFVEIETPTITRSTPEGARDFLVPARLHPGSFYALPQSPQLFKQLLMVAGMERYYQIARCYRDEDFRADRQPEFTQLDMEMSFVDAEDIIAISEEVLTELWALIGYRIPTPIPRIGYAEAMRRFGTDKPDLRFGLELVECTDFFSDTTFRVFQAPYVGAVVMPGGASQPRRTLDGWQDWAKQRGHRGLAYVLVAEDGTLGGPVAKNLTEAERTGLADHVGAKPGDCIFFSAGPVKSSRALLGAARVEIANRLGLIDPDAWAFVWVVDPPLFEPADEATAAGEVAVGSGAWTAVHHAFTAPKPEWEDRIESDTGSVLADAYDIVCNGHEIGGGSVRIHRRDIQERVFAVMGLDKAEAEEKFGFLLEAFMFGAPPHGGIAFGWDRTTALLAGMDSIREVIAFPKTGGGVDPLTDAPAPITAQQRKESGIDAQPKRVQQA
As to the kind of experiment: Assay for Asp RNA synthetase-1 from Mycobacterium tuberculosis. The format is functional. More on the design: scale not given: direction of the effect not stated beside the values. The following applies: 30 µM.

For experiment [2], the target named is Shiga toxin 2 (Escherichia coli O157:H7) (UniProt P09385+P09386). Put plainly: E. coli 0.157:H7 Shiga Toxin SOP - stx2 screening assay. The class given is functional. More on the design: scale not given: direction of the effect not stated beside the values. Particulars: 30 µM.

As to `CCNC(=O)CCN1CCC(c2cc(N3CCOCC3)nc(C)n2)CC1`, the Percent Effect is -4.4% in experiment [1] and -10.2% in experiment [2].

Take `CN(C)C(=O)Cc1nc(CN2CCCCC2Cn2cccn2)cs1` (stereo not given): the values for the Percent Effect in experiment [1] and in experiment [2] were 2.64% and -25.1%, respectively.

Consider `Cc1ccc(CN2CC3(CCN(C(=O)c4cscn4)C3)C2)s1`, for which the Percent Effect was -2.67% in experiment [1] and -39.3% in experiment [2].

On to `O=C(COc1ccc(C(F)(F)F)cc1)NS(=O)(=O)c1cccnc1`, for which the values for the Percent Effect in experiment [1] and in experiment [2] were 6.95% and 15%, respectively.

On to `CN(C)C(=O)N1C[C@@H]2CCCO[C@@H]2[C@H](N(C)Cc2ccco2)C1`, for which the values for the Percent Effect in experiment [1] and in experiment [2] were -1.32% and -18.8%, respectively.

On to `O=C(CCOCc1ccccc1)N1CCCC1c1noc(C2CC2)n1` (stereo not given), for which the Percent Effect was 14.9% in experiment [1] and 22.2% in experiment [2].

As for `CNCC(=O)N1CCCC(c2cccc(Nc3nc(C)cc(C)n3)n2)C1` (stereo not given), the Percent Effect is 3.29% in experiment [1] and -1.86% in experiment [2].

Take `CCS(=O)(=O)N(C)CC(=O)Nc1ccc(Br)cn1`: the Percent Effect is -2.34% in experiment [1] and -12.9% in experiment [2].

Consider `CC(C)c1nc(CN(C)CC2CCN(CCO)CC2)no1`, for which the Percent Effect in experiment [1] is 3.25%; in experiment [2], -7.83%.

With `COCc1cncc2c1CCN(C(=O)c1ccc(C)o1)C2`, the figures for the Percent Effect in experiment [1] and in experiment [2] were 8.15% and -6.15%, respectively.

`COc1cc(C(C)=O)ccc1OCC(=O)N(C)Cc1cnn(C)c1`: the Percent Effect in experiment [1] is -4.92%; in experiment [2], 0.928%.

For `CC(=O)NCC1CCN(C(=O)c2csc(-c3ccc(C)cc3C)n2)CC1`, the Percent Effect is 5.3% in experiment [1] and 14% in experiment [2].

Turning to `COc1ccc(CN2C[C@@H](OCc3csc(C)n3)[C@H]3COC[C@H]32)cc1`, the figures for the Percent Effect in experiment [1] and in experiment [2] were -1.16% and -12.3%, respectively.

As for `Cc1nc(C)n(C2CCCN(C(=O)COCc3ccccc3)C2)n1` (stereo not given), the Percent Effect in experiment [1] is -4.95%; in experiment [2], -2.76%.

As to `c1ncn(CC2CN(Cc3noc(C4CC4)n3)CCO2)n1` (stereo not given), the Percent Effect in experiment [1] is 0.367%; in experiment [2] it was -20.8%.

Consider `CC(C)CNC(=O)[C@H]1CCS(=O)(=O)[C@@H]2CN(Cc3ccc(Cl)cc3)C[C@H]12`, for which the Percent Effect is -0.0704% in experiment [1] and -5.7% in experiment [2].

For `O=C(c1ccoc1)N1CC[C@H]2OCC[C@@]2(COc2ncccc2F)C1`, the results for the Percent Effect in experiment [1] and in experiment [2] were -0.296% and 3.1%, respectively.

Turning to `CN(Cc1ccco1)Cc1ccccc1CNC(=O)c1ccc[nH]1`, the Percent Effect in experiment [1] is 0.725%; in experiment [2], 26.7%.

Turning to `CS(=O)(=O)N1C[C@@H]2CC[C@H](C1)N(Cc1cscn1)C2=O`, the figures for the Percent Effect in experiment [1] and in experiment [2] were 0.593% and -13.6%, respectively.

Consider `O=C(c1ccc(=O)[nH]n1)N1CC(c2nc(Cc3ccccc3)no2)C1`, for which the Percent Effect in experiment [1] was -0.546%; in experiment [2], -7.29%.

Take `Cc1ccc(-c2ncc(C(=O)NCCNc3ncccn3)s2)c(C)c1`: the Percent Effect is 7.92% in experiment [1] and -13.5% in experiment [2].

Turning to `CCC(=O)N1Cc2nccn2CC(CN(C)Cc2cccnc2)C1` (stereo not given), the Percent Effect in experiment [1] was 7.49%; in experiment [2], -5.95%.

As to `CC(C)c1nc(C2CCCN2CC(=O)N2CCc3ccccc32)no1` (stereo not given), the Percent Effect was determined as 1.52% in experiment [1] and 10.6% in experiment [2].

As for `CN(C)c1cc(CNC(=O)Nc2ccc(F)cc2)ccn1`, the Percent Effect in experiment [1] was 3.3%; in experiment [2], -156%.

With `Cc1cc(C(=O)N2CCc3nnc(N)cc3C2)c(C)n1-c1cccnc1`, the values for the Percent Effect in experiment [1] and in experiment [2] were 7.03% and -28.4%, respectively.

Take `COc1ccccc1CC(=O)NCCCN1CCCC1C(=O)N(C)C` (stereo not given): the figures for the Percent Effect in experiment [1] and in experiment [2] were 5.61% and -5.75%, respectively.

On to `CCc1n[nH]c(C2CN(C(=O)Cn3ccccc3=O)CCO2)n1` (stereo not given), for which the Percent Effect in experiment [1] was 0.8%; in experiment [2] it was -58%.

With `Cc1nn(C)c(C)c1C1CCCN1CC(=O)Nc1ccncc1` (stereo not given), the Percent Effect in experiment [1] was 1.52%; in experiment [2], 11.1%.

As to `O=C(N[C@@H]1CN(c2ncccn2)[C@@H]2CCCO[C@@H]21)c1cnccn1`, the Percent Effect came to 7.31% in experiment [1] and 2.14% in experiment [2].

In the case of `CC(C)(C)c1ncc2c(n1)CN(C(=O)c1ccncc1)C2`, the Percent Effect in experiment [1] is 2.51%; in experiment [2] it was -10.4%.

As for `CC(=O)N1N=C(c2ccccc2)OC1C(=O)NCCC1=CCCCC1` (stereo not given), the Percent Effect in experiment [1] was 0.28%; in experiment [2], 22.5%.

For the molecule `OCc1ccc(Cl)c(NCc2cccnc2)c1`, the Percent Effect is 1.83% in experiment [1] and -19.3% in experiment [2].

Consider `Cc1cnn(CC2CCCN2C(=O)c2cccc(-n3cnnn3)c2)c1` (stereo not given), for which the Percent Effect in experiment [1] is -7.68%; in experiment [2], 9.64%.

For the molecule `CCNC(c1cccnc1)c1cc(C)cc(C)c1` (stereo not given), the Percent Effect in experiment [1] was -2.55%; in experiment [2], -3.23%.

On to `O=C(NCC1CC1)[C@@H]1CCO[C@@H]2CCN(Cc3ccco3)C[C@H]21`, for which the Percent Effect in experiment [1] is 7.48%; in experiment [2], -6.74%.

Turning to `CCc1nc(CN2CCCN(Cc3cnn(C)c3)CC2)no1`, the Percent Effect was -10.6% in experiment [1] and -4.68% in experiment [2].

Turning to `O=C(c1ccco1)N1C[C@@H]2OCCN(CCN3CCCC3)[C@@H]2C1`, the Percent Effect is 7.66% in experiment [1] and -2.25% in experiment [2].

On to `O=C(NCc1nncn1-c1ccccc1)C1CC(=O)N(CC2CC2)C1` (stereo not given), for which the Percent Effect was -2.56% in experiment [1] and 23.5% in experiment [2].

Regarding `CSCCCN1CCCC1c1noc(C)n1` (stereo not given), the values for the Percent Effect in experiment [1] and in experiment [2] were 1.68% and 11.3%, respectively.

Take `CC1CN(CC(=O)Nc2nncs2)CCN1Cc1nccn1C` (stereo not given): the Percent Effect in experiment [1] came to 4.22%; in experiment [2] it was 12.1%.

Regarding `CN1C(=O)C(c2cccnc2)CC12CCN(C(=O)c1cccn1C)CC2` (stereo not given), the Percent Effect in experiment [1] was 0.99%; in experiment [2] it was -12.3%.

Take `Cc1ccc(-c2nc(CN3CCc4c(ncn4C)C3)cs2)o1`: the figures for the Percent Effect in experiment [1] and in experiment [2] were -4.21% and 0.313%, respectively.

With `O=C(NC1CC1)c1cc(NC(=O)N2CCCC(O)C2)ccc1Cl` (stereo not given), the Percent Effect in experiment [1] is -0.137%; in experiment [2], -38.6%.

On to `CCc1ccc(NC(=O)c2cnc(N3CCN(C)CC3)nc2C)cc1`, for which the Percent Effect in experiment [1] was -0.248%; in experiment [2], -28%.

With `CN(C)C(=O)N1CCOCC2(CCN(c3ncccn3)C2)C1` (stereo not given), the results for the Percent Effect in experiment [1] and in experiment [2] were 0.466% and 10%, respectively.
